Shown are actives, neighbours in structure and some others; about 1.3% of the full set was active somewhere.
CD11b adhes inh = blocks human CD11b/CD18 adhesion to fibrinogen | K562 CD11b/CD18 adhesion to fibrinogen, ATPlite luminescence; Mn2+ added to activate the integrin | inhibition, % at 10 µM | 93,000 tested, 0.54% active | AID 1497;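 active = primary inhibition of 50% or more at 10 µM, then 40% or more on retest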
Target sequence (P05107 whole entry, looked up, other chains not shown): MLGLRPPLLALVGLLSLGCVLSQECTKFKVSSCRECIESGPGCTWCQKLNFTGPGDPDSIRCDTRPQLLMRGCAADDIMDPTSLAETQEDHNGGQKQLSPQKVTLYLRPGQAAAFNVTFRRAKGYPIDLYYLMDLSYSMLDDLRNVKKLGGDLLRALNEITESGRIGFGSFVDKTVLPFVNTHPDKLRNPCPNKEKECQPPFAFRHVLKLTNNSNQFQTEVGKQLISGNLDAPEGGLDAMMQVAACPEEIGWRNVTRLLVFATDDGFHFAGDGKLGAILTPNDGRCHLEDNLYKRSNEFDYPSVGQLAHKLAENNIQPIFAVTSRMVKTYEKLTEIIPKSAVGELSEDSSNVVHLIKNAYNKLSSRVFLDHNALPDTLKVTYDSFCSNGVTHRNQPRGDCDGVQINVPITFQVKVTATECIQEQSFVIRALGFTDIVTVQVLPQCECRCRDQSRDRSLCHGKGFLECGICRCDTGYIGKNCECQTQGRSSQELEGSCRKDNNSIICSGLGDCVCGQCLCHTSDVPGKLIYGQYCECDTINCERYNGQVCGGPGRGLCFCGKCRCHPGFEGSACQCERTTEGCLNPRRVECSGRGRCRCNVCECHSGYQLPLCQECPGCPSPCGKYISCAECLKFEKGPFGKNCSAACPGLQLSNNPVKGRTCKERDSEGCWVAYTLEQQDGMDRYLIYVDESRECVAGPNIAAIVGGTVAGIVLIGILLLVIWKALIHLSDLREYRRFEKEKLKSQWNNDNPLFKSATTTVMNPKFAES
MRP reversal = MRP-mediated drug resistance reversal | H69AR cells + 2 uM doxorubicin, CellTiter-Glo, 72 h | AID 602 | differential viability (reversal), % at 10 µM | 85,000 tested, 0.04% active;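 active = viability drop by adding the cancer drug above about 55%, with treated viability meeting a 40% cutoff, limit read from the data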;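 note: larger differential means the compound sensitizes cells more to doxorubicin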
MRP-1 activ = MRP-1 activation. H69AR cells + doxorubicin, viability rescue, CellTiter-Glo. viability increase, % at 10 µM. 140,000 tested, 0.61% active;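 active = viability gain under doxorubicin at or above a set limit, the compound median plus 3 SD, cut at about 4.7% in these data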;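 note: MRP-1 overexpressing cells given doxorubicin 25 µM after compound pretreatment; 18-22 h compound pretreatment then 72 h with doxorubicin before readout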
Phagocytosis inh = inhibitors of macrophage phagocytosis | inhibition, % at 5 µM | J774A.1 macrophage IgG-bead phagocytosis, imaging | 110,000 tested, 0.07% active;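 active = inhibition above the mean of the plate negative controls plus 5 SD, cut at about 13% in these data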;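 note: phagocytic index as fraction of beads internalized from green versus red external bead signal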
SDO1 yeast rescue = restores growth of sdo1-depleted yeast; z-score at 10 µM; S. cerevisiae sdo1-depleted JHY4D growth rescue, OD600 30 h; active compounds read high; pdr5 snq2 efflux-pump mutant strain; 140,000 tested, 0.21% active;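 active = z-score above 3 at both the 24 hr and the 30 hr optical density reads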
CD11b adhes enh = increases human CD11b/CD18 adhesion to fibrinogen | K562 CD11b/CD18 adhesion to fibrinogen, ATPlite luminescence | activation, % at 10 µM | 93,000 tested, 0.07% active | AID 1499;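 active = 10 µM primary screen giving 50% or more activity, confirmed by 40% or more on retest at that dose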
Of the large screens only hits and unclear results are named; the others gave an inactive call; [ ] = dose if it differs, or a comment.

CC(C(=O)O)n1c(C(F)(F)F)nc2ccccc21 (configuration not stated)	none (no result: Phagocytosis inh)
COC(=O)c1ccc(-c2nc(O)c3cnccn23)cc1	none
COC(=O)c1cc(OC)c(OC)cc1NC(=S)N1CCCCC1	none
Cn1cnnc1SCC(=O)NN(c1ccccc1)c1ccccc1	Phagocytosis inh 26.8[artifact] (no result: CD11b adhes inh, MRP reversal, CD11b adhes enh)
O=C(N/N=C/c1ccc(-c2ccc(S(=O)(=O)Nc3ncccn3)cc2)o1)c1cc2ccccc2cc1O	CD11b adhes enh 53 (no result: MRP reversal)
CCCNC(=O)c1oc2ccc3c(c2c1C)C(=O)CC(C)(C)O3	MRP-1 activ 7.1 (no result: Phagocytosis inh)
CCOc1ccc(OCc2cccc(C(=O)O)c2)cc1	CD11b adhes inh 59 (no result: MRP reversal)
C/C(=C\C(=O)c1ccc(Br)cc1)NCc1ccc(C)cc1	CD11b adhes inh 81
O=C(COc1ccccc1N1C(=O)c2ccccc2C1=O)c1ccc(Cl)cc1	Phagocytosis inh 6.1[artifact] (no result: MRP reversal)
Cc1cc(C(=O)Nc2cc(C)n(Cc3ccc(Cl)cc3)n2)no1	none (no result: CD11b adhes inh, Phagocytosis inh, CD11b adhes enh)
CCOC(=O)C1=C(C)NC(C)=C(C(=O)OC)C1c1cccc(Cl)c1Cl (configuration not stated)	none (no result: CD11b adhes inh, Phagocytosis inh, CD11b adhes enh)
Cc1c(C(=O)Nc2nnc(C(F)(F)F)s2)oc2ccccc12	MRP-1 activ 8.9 (no result: Phagocytosis inh)
O=c1cc(CNc2ccc(Br)cc2)nc2sccn12	MRP-1 activ 8.7 (no result: CD11b adhes inh, MRP reversal, CD11b adhes enh)
Cc1n[nH]c(=S)n(/N=C/c2ccccn2)c1=O	MRP-1 activ 6.0
O=C(NCCc1ccc(Cl)cc1)c1nnc(Cc2ccc(Cl)cc2)o1	none (no result: CD11b adhes inh, Phagocytosis inh, CD11b adhes enh)
CCOP(=O)(O)c1ccccc1OCCCCCOc1ccccc1P(=O)(O)OCC	none (no result: CD11b adhes inh, Phagocytosis inh, CD11b adhes enh)
Cc1cc(C)c2nc(/N=C(\N)NC(=O)Nc3ccccc3)nc(C)c2c1	none (no result: CD11b adhes inh, MRP reversal, CD11b adhes enh)
O=C(COc1ccc(Br)cc1)Nc1ccncc1	none
Cc1cccc(N(CC(O)CON=C2c3ccccc3-c3ccccc32)S(C)(=O)=O)c1 (configuration not stated)	none
CCCCOc1cccc(C(=O)NC(=S)Nc2cccc(C(F)(F)F)c2)c1	none (no result: CD11b adhes inh, MRP reversal, CD11b adhes enh)
COc1ccc(OCc2cccc(C(=O)O)c2)cc1	none (no result: MRP reversal)
CCN(C(=S)Nc1cc(S(=O)(=O)N2CCOCC2)ccc1Cl)c1cccc2ccccc12	none (no result: CD11b adhes inh, MRP reversal, CD11b adhes enh)
CC(C)(C)NS(=O)(=O)c1ccc2nc(NC(=O)Cc3cccs3)sc2c1	none
COc1ccc(NC(=O)C(C)Oc2ccc(/C(C)=N\O)cc2)cc1 (configuration not stated)	none
O=C(CCC(=O)Nc1ccccc1)NNC(=O)C(c1ccccc1)c1ccccc1	none (no result: CD11b adhes inh, MRP reversal, CD11b adhes enh)
CCOc1ccc2nc(SCC(=O)NC3CCCc4ccccc43)sc2c1 (configuration not stated)	Phagocytosis inh 70[artifact] (no result: CD11b adhes inh, MRP reversal, CD11b adhes enh)
Cc1cc(C)n(CC(=O)NCc2cc(-c3nn(C)c(=O)c4ccccc34)ccc2C)n1	none
CCCC1=NN2C(=N)/C(=C\c3ccc(SCc4ccco4)o3)C(=O)N=C2S1	CD11b adhes inh 64 (no result: Phagocytosis inh)
O=C(Nc1ccccc1C(F)(F)F)N1CCC(n2c(=O)[nH]c3ccccc32)CC1	none (no result: CD11b adhes inh, MRP reversal, Phagocytosis inh, CD11b adhes enh)
Cc1cccc(-n2c(CCn3nc(C)c([N+](=O)[O-])c3C)n[nH]c2=S)c1	none (no result: MRP reversal)
O=c1[nH]c(N/N=C/c2ccccc2Br)nnc1-c1ccccc1	MRP-1 activ 4.8 (no result: CD11b adhes inh, MRP reversal, CD11b adhes enh)
Cc1c(Br)c(C(=O)NCc2cc3cc(Cl)ccc3[nH]2)nn1C	none (no result: CD11b adhes inh, MRP reversal, CD11b adhes enh)
CCCNC(=O)c1nc2ncc(Br)cn2n1	none
COCCNc1nc2c(c(=O)n(Cc3ccc(OC)cc3)c(=O)n2C)n1C	none
O=C(c1ccccc1)c1nc2ccccc2n(CCCn2c(=O)c(C(=O)c3ccccc3)nc3ccccc32)c1=O	CD11b adhes enh 132
CCC1=NN2C(=N)/C(=C\c3ccc(SCc4ccco4)o3)C(=O)N=C2S1	none
Cc1onc(-c2ccccc2Cl)c1C(=O)Nc1nnc(-c2cccc([N+](=O)[O-])c2)s1	CD11b adhes inh 90
Cc1cccc(-c2noc(CCCOc3ccc(Cl)cc3Cl)n2)c1	CD11b adhes inh 99
Cc1cc(NC(=O)c2cc(C(C)C)on2)nn1Cc1ccc(Cl)cc1	MRP-1 activ 6.7
N#Cc1sc2nc3c(cc2c1N)CCCC3	none (no result: CD11b adhes inh, MRP reversal, CD11b adhes enh)
CC(CCc1ccccc1)NC(=O)CN1CCN(Cc2ccc(Cl)cc2)C1=O (configuration not stated)	MRP-1 activ 7.3
Cc1cccc(-n2ncc3c(N4CC(C)CC(C)C4)ncnc32)c1 (configuration not stated)	MRP-1 activ 5.3
O=[N+]([O-])c1cc(Br)c(O)c(/C=N/Nc2nnnn2-c2cccc3ccccc23)c1	CD11b adhes inh 88.0 (no result: MRP reversal)
Cc1cc(C)cc(-c2nc(-c3ccncc3)no2)c1	none (no result: Phagocytosis inh)
COc1ccccc1NS(=O)(=O)c1ccc(NC(=O)CCNC(=O)c2ccco2)cc1	CD11b adhes enh 68
CC1(c2ccccc2)CC(C)(C)N2C(=O)/C(=C3\SC(=S)NC3=O)c3cccc1c32 (configuration not stated)	CD11b adhes inh 100 (no result: MRP reversal, Phagocytosis inh)
Cn1c(N)c(C(=O)COC(=O)c2cc(C3CC3)nc3ccccc23)c(=O)n(Cc2ccccc2)c1=O	MRP-1 activ 5.3 (no result: CD11b adhes inh, MRP reversal, Phagocytosis inh, CD11b adhes enh)
CCOC(=O)N1CCN(c2ccc(Cl)cc2)CC1	none (no result: CD11b adhes inh, MRP reversal, CD11b adhes enh)
CSc1ncc(Cl)c(C(=O)Nc2nnc(SC)s2)n1	MRP-1 activ 9.1
CC(=O)c1ccc(NC(=O)CCCN2C(=O)/C(=C/C(C)=C/c3ccccc3)SC2=S)cc1	MRP-1 activ 6.1 (no result: MRP reversal)
Cc1ccc(C)c2sc(NC(=O)c3ccc(N4CCCCC4)c([N+](=O)[O-])c3)nc12	MRP-1 activ 6.7 (no result: CD11b adhes inh, MRP reversal, Phagocytosis inh, CD11b adhes enh)
CCOC(=O)/C(=N\Nc1ccccc1Cl)N1CCN(Cc2ccccc2)CC1	MRP-1 activ 5.1 (no result: MRP reversal)
Cc1nc(C)c(-c2nnc(-c3ccc(C(C)(C)C)cc3)o2)cc1C(=O)NN	none (no result: CD11b adhes inh, MRP reversal, CD11b adhes enh)
OC(CN1c2ccccc2Sc2ccccc21)Cn1nnc2ccccc21 (configuration not stated)	none
C/C(=C/C(=O)N1CCc2ccccc21)C(=O)O	none (no result: MRP reversal, Phagocytosis inh)
Cc1cc(C)c(NC(=O)CSc2nnc(SCC(=O)Nc3c(C)cc(C)cc3C)n2N)c(C)c1	none
Cc1ccc(NC(=O)CN2C(=O)S/C(=C\c3cccn3-c3cccc(C(=O)O)c3)C2=O)c(C)c1	CD11b adhes enh 87 (no result: MRP reversal)
CC(/C=C1\SC(=O)N(CC(=O)Nc2ccc(O)cc2)C1=O)=C\c1ccccc1	MRP-1 activ 8.7 (no result: MRP reversal, Phagocytosis inh)
CCC(=NC(C)c1ccccc1)c1c(O)n(C)c(=O)n(C)c1=O (configuration not stated)	CD11b adhes inh 71 (no result: Phagocytosis inh)
O=C(CCc1ccc(S(=O)(=O)N2CCOCC2)cc1)Nc1nc(COc2ccccc2)cs1	CD11b adhes inh 87.4 (no result: MRP reversal)
CC(C)(C)NS(=O)(=O)c1ccc(CCC(=O)N2CCOCC2)cc1	Phagocytosis inh 22[artifact]

Bioassay records from PubChem.
